HTT cytoprotect – protects HTT-Q103 PC12 cells, measured by ATP. PC12 HTT-Q103 induced, cytoprotection, ATP luminescence, 40 h. Potency, µM (highest dose often 56.4 µM), inactives show cytoprotection (ATP increase), usual class: activators. actives 0.14% (n = 230,000). AID 1471; note: % of control where 0% means no effect; nearly all actives have a fitted effect of over 45% in size
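Compounds added alongside 100 nM tebufenozide, which induces toxic Q103 huntingtin exon 1-GFP in stable PC12 cells; surviving cells quantified by luminescent ATP measurement. Medium: phenol red-free DMEM, 5% equine and 5% calf serum.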
Tau FP inhib – tau fibrillization inhibition (FP); AID 1468; K18 P301L tau heparin fibrillization, Alexa594 FP, 6 h; Potency, µM (series often up to 57.7 µM), without a hit: at the highest dose activity, negative = inhibition, actives largely listed as inhibitors; actives 0.39% (n = 280,000); P10636; note: % is set by controls: 0 for no effect and ±100 for the full control effect; nearly all actives have a fitted effect of over 55% in size
Target sequence (P10636 561-689 P618L limits assumed): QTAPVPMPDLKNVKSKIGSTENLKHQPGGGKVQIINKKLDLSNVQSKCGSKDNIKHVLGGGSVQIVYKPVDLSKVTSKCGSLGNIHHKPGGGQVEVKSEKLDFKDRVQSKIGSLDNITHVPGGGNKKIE
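Heparin (20 uM) drove fibril formation of recombinant tau K18 P301L, 15 uM unlabeled with 0.24 uM Alexa 594 label, for 6 hr at 37 C in 100 mM sodium acetate pH 7. Fluorescence polarization (555/632 nm) read 1 hr after 30 uM ThT.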
HttQ103 aggreg – mutant huntingtin aggregation inhibition; PC12 HttQ103-GFP aggregates, Acumen cytometry, 40 h; actives 1.1% (n = 220,000); AID 1688; Potency, µM (top dose mostly 46.1 µM), inactives show at the highest dose activity change, negative = inhibition, actives largely listed as inhibitors; note: % is set by controls: 0 for no effect and ±100 for the full control effect; nearly all actives have a fitted effect of over 60% in size
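Quantitative HTS on tebufenozide-induced (100 nM) PC12 cells stably expressing polyQ103 Huntingtin exon 1–GFP. Reduction of bright GFP aggregates, detected by laser scanning cytometry after lysis, identified actives across the titration.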
Tau ThT inhib – inhibitors of human tau fibril formation, thioflavin T binding. P10636. actives 2.1% (n = 270,000). recombinant tau K18 P301L, heparin-induced fibrillization, ThT fluorescence. Potency, µM (doses to about 57.4 µM), without a hit: at the highest dose activity, negative = inhibition, actives largely listed as inhibitors. AID 1460; note: % is set by controls: 0 for no effect and ±100 for the full control effect; nearly all actives have a fitted effect of over 55% in size
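ThT emission at 510 nm, taken 1 hr after adding 30 uM dye, quantifies aggregates formed when 20 uM heparin acts on human tau K18 P301L for 6 hr at 37 C.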
Tau fluor counter – counter-screen for tau fibril formation inhibitors. actives 0.93% (n = 280,000). Potency, µM (top dose mostly 57.7 µM), without a hit: at the top dose activity change, negative = decrease. tau K18 P301L Alexa594 fluorescence, heparin fibrillization; note: % is set by controls: 0 for no effect and ±100 for the full control effect; nearly all actives have a fitted effect of over 55% in size
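Human tau K18 P301L (15 uM unlabeled, 0.24 uM Alexa 594-labeled) in 100 mM sodium acetate pH 7 with 20 uM heparin, 6 hr at 37 C. ThT 30 uM added, 1 hr ambient; Alexa 594 FP and total fluorescence read at 555/632 nm.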
Active calls of the source: *; ! = repeats disagree; [ ] = dose if it differs, or a comment. A selection: hits, their analogues and other compounds. The true share with any hit is near 3.7%. Calls come from the whole dose curve; as a rule, active = well fitted curve in the direction sought with a large enough effect; inconclusive = small, poorly fitted or top-dose-only effect, or another doubt; inactive = no such curve, though single readings can be large; an effect the other way counts as inactive or inconclusive. Potency is the fitted concentration of half-maximal effect.

What do the screens show for `COc1cc(/C=C2\SC(=S)N(C(C(=O)O)c3ccccc3)C2=O)ccc1O` (stereo not given)?
HTT cytoprotect: -2%[10 µM]; Tau FP inhib: -7%; HttQ103 aggreg: -4%[9.22 µM]; Tau ThT inhib: 7.1µM*; Tau fluor counter: -10%

Results for Cc1cc(C)c(C(=O)Nc2ccc(Br)c(C(F)(F)F)c2)c(C)c1 ?
Tau FP inhib: 0%; HttQ103 aggreg: 20µM*; Tau ThT inhib: -11%; Tau fluor counter: -11%

Results for O=C(NCCc1ccccc1)c1c[nH]c2ccc(S(=O)(=O)Nc3ccccc3F)cc2c1=O ?
Tau FP inhib: 13µM*; Tau ThT inhib: -6%; Tau fluor counter: inconclusive

Results for COc1ccc(CCNC(=O)CCCCn2c(=O)c3ccccc3n(Cc3ccc(Cl)cc3)c2=O)cc1OC ?
Tau FP inhib: 0%; Tau ThT inhib: -15%; Tau fluor counter: -9%

How did COc1ccc(C(=O)COC(=O)c2ccc(OC)c(OC)c2)cc1OC do in these assays?
HTT cytoprotect: -3%; Tau FP inhib: -6%; HttQ103 aggreg: -16%; Tau ThT inhib: inconclusive; Tau fluor counter: -6%

What do the screens show for `CCOC(=O)c1sc(Nc2nc3cc4c(cc3s2)OCO4)cc1C`?
HTT cytoprotect: 17%[10 µM]; Tau FP inhib: -2%; HttQ103 aggreg: 5%; Tau ThT inhib: inconclusive; Tau fluor counter: 4.5µM*[quencher]

How did COc1ccc(C(=O)Nc2nnc(S(=O)(=O)N3CCC(C)CC3)s2)cc1OC do in these assays?
Tau FP inhib: 1%; Tau ThT inhib: 13µM*; Tau fluor counter: inconclusive

Results for O=c1cc(-c2ccccc2O)oc2c1ccc1ccccc12 ?
HTT cytoprotect: 0.45µM*!; Tau FP inhib: -2%; Tau ThT inhib: -8%; Tau fluor counter: -6%

What do the screens show for `O=C(O)COc1nn(Cc2ccccc2)c2ccccc12`?
HTT cytoprotect: -6%; HttQ103 aggreg: 7%

What do the screens show for `O=c1[nH][nH]c(=S)n1C1CCCCC1`?
HTT cytoprotect: -23%[10 µM]; Tau FP inhib: inconclusive; HttQ103 aggreg: -13%[9.22 µM]; Tau ThT inhib: 32µM*; Tau fluor counter: -26%

What do the screens show for `CC1=C(C(=O)OCC(C)C)C2(O)C(=O)c3ccccc3C2(O)N1` (stereo not given)?
HTT cytoprotect: -8%[10 µM]; Tau FP inhib: inconclusive; HttQ103 aggreg: -29%; Tau ThT inhib: 7.9µM*; Tau fluor counter: -10%

How did S=C(NCCc1ccccc1)Nc1cccc2cnccc12 do in these assays?
HTT cytoprotect: 10%[10 µM]; Tau FP inhib: -11%; HttQ103 aggreg: 3.5µM*; Tau ThT inhib: inconclusive; Tau fluor counter: -13%

What do the screens show for `COc1cccc(-c2nc(SCC(=O)NC3CCCC3)c(-c3ccc(F)cc3)[nH]2)c1`?
Tau FP inhib: 10%; Tau ThT inhib: inconclusive; Tau fluor counter: 13µM*[quencher]

What do the screens show for `O=C(COc1nsnc1N1CCOCC1)N/N=C/c1ccccc1O`?
Tau FP inhib: 1%; HttQ103 aggreg: 14µM*; Tau ThT inhib: -6%; Tau fluor counter: -10%

What do the screens show for `CCOc1ccc(CCNC(=O)CCn2c(=O)c3cccn3c3ccc(F)cc32)cc1OCC`?
Tau FP inhib: 10%; Tau ThT inhib: -17%; Tau fluor counter: -22%

What do the screens show for `CCOC(=O)c1ccc(NS(=O)(=O)c2ccc3[nH]c(=O)[nH]c3c2)cc1`?
HTT cytoprotect: 2%; Tau FP inhib: -6%; HttQ103 aggreg: 8%; Tau ThT inhib: -18%; Tau fluor counter: -6%

How did CC[n+]1c(/C=C(\C)Nc2ccccc2)sc2ccccc21 do in these assays?
HTT cytoprotect: -1%[10 µM]; Tau FP inhib: 4%; HttQ103 aggreg: -7%; Tau ThT inhib: inconclusive; Tau fluor counter: -3%

How did S=C(NCCSCc1ccc(Cl)cc1Cl)Nc1ccccc1 do in these assays?
HTT cytoprotect: 24%; Tau FP inhib: inconclusive; HttQ103 aggreg: inconclusive; Tau ThT inhib: -15%; Tau fluor counter: inconclusive

What do the screens show for `Cc1cc(C)n(-c2nc3ccccc3nc2Nc2ccc(N(C)C)cc2)n1`?
Tau FP inhib: inconclusive; Tau ThT inhib: inconclusive; Tau fluor counter: 18µM*[quencher]

How did CCCSc1cc(NCCOC(=O)CCC)c([N+](=O)[O-])c2nonc12 do in these assays?
HTT cytoprotect: 19%[10 µM]; Tau FP inhib: 9%; HttQ103 aggreg: 4%; Tau ThT inhib: inconclusive; Tau fluor counter: inconclusive

How did O=C(/C(=C/c1ccc(Cl)cc1)c1nc2ccccc2[nH]1)c1ccccc1 do in these assays?
HTT cytoprotect: -71%; Tau FP inhib: inconclusive; HttQ103 aggreg: 5µM*; Tau ThT inhib: 40µM*; Tau fluor counter: -22%

What do the screens show for `O[C@H](C[C@@H]1CCCCN1)c1ccc2c(c1)oc1ccccc12`?
HTT cytoprotect: 5%[10 µM]

Results for N#CC1=C(N)NC(SCc2ccc(Cl)cc2)=C(C#N)C12CCCCC2 ?
HTT cytoprotect: -98%; Tau FP inhib: 6%; HttQ103 aggreg: inconclusive; Tau ThT inhib: inconclusive; Tau fluor counter: 8.9µM*[quencher]

How did CC(=O)c1cccc(Nc2nc(-c3cccc([N+](=O)[O-])c3)cs2)c1 do in these assays?
HTT cytoprotect: 12%[10 µM]; Tau FP inhib: 4%; HttQ103 aggreg: inconclusive; Tau ThT inhib: 4µM*; Tau fluor counter: 7.1µM*[quencher]

What do the screens show for `CC[C@@H](Nc1ncnc2nc[nH]c12)C(=O)O`?
HTT cytoprotect: -10%[10 µM]

How did O=c1c2c(-c3ccccc3)csc2ncn1/N=C/c1ccc(O)c([N+](=O)[O-])c1 do in these assays?
HTT cytoprotect: -7%; Tau FP inhib: 9%; HttQ103 aggreg: -4%; Tau ThT inhib: inconclusive; Tau fluor counter: -2%

What do the screens show for `CCCCS(=O)(=O)N1CCc2nc(-c3ccc(OC)cc3C)c3c(c2C1)CO[C@@H](c1ccccc1)C3`?
HTT cytoprotect: -47%[10 µM]; Tau FP inhib: -2%[11.6 µM]; Tau ThT inhib: 0%[11.5 µM]; Tau fluor counter: 7%[11.6 µM]

Results for CC(=O)c1cccc(NC(=O)Cn2nc(C)n3cccc3c2=O)c1 ?
Tau FP inhib: inconclusive; Tau ThT inhib: inconclusive; Tau fluor counter: -6%

What do the screens show for `COc1ccc2nc(-c3ccco3)c(-c3ccco3)nc2c1`?
HTT cytoprotect: -79%; Tau FP inhib: inconclusive; HttQ103 aggreg: inconclusive; Tau ThT inhib: 4.5µM*; Tau fluor counter: 7.9µM*[quencher]

Screens: PubChem BioAssay, National Center for Advancing Translational Sciences (NCATS)
